{
  "source": "PubChem BioAssay (EPA / NIEHS)",
  "note": "Values joined by “and” are separate entries in the source; they are usually repeats but may differ in a detail not shown here. Identical values can stand only once. Where a structure was tested more than once in an assay, its records may differ in their call. Active and inactive are the calls of the source. How the source made its calls: active means hit-call score of the fitted dose curve at least 0.9, where 1 is the maximum; inactive means score below 0.9.",
  "data": [
    {"read-out": "CD69, CD69 (gene 969)", "test": "BSK_LPS_CD69: BioMAP Diversity Plus: LPS Assay for CD69 Biomarker Activity (AID 2284303)", "details": "primary human HUVEC with PBMC", "experimental": "BSK_LPS is a cell-based, multiplexed-readout assay that uses umbilical vein endothelium and peripheral blood mononuclear cells, a human vascular primary cell co-culture, with measurements taken at 24 hours after chemical dosing in a 96-well plate.BSK_LPS_CD69 is an assay component measured in the BSK_LPS assay. It measures CD69 antibody related to regulation of gene expression using ELISA technology.Data from the assay component BSK_LPS_CD69 was analyzed at the endpoint, BSK_LPS_CD69, in the positive analysis fitting direction relative to DMSO as the negative control and baseline of activity. Using a type of binding reporter, gain or loss-of-signal activity can be used to understand protein changes. To generalize the intended target to other relatable targets, this assay endpoint is annotated to the 'cytokine' intended target family, where the subfamily is 'inflammatory factor'.\nThe levels of cell surface (or secreted, indicated by the prefix \"s\") biomarker endpoints were measured by ELISA. Overt cytotoxicity to cells in confluent adherent cultures (all systems other than the BT system) was assessed by measuring total protein levels using sulforhodamine B (SRB) staining in parallel cultures at the time of biomarker measurements, indicated as SRB endpoints. For proliferation assays for adherent cell types, individual cell types are cultured at sub-confluence and relative cell numbers quantified by SRB staining at time points optimized for each system (48 h: 3C and CASM3C systems; 72 h: BT and HDF3CGF systems; 96 h: SAg system). SRB was performed by staining cells with 0.1% SRB after fixation with 10% TCA and reading wells at 560 nm.Viability and proliferation of PBMC (T cells) was quantified by Alamar Blue reduction for the SAg and BT systems. For PBMC viability (referred to as PBMC Cytotoxicity within the assay endpoint names), cells were plated (75,000/well in a 96-well plate) and then chemical samples added for 1 h before addition of activators, SEB and TSST-1 (20 ng/mL final concentration each). Cells were incubated for 90 h. Then, Alamar Blue (20 uL/well) (Invitrogen, Cat DAL1100) was added for 6 h, and the plates were read with a fluorescence microplate reader at 546/580 nm (excitation/emission). For PBMC proliferation, cells were plated and activated as above but incubated for only 16 h prior to addition of Alamar Blue. Plates were read after 6 h.", "values": [
      {"smiles": "C=C(C)C(=O)OCC(F)(F)C(F)(F)C(F)(F)F", "outcome": "inactive"},
      {"smiles": "CC(C)(C)C(=O)CC(=O)C(F)(F)C(F)(F)C(F)(F)F", "outcome": "inactive"},
      {"smiles": "Cc1ccc(S(=O)(=O)OCC(F)(F)C(F)(F)C(F)(F)C(F)(F)C(F)(F)C(F)F)cc1", "outcome": "inactive", "AC50": "7.94 µM (active)"},
      {"smiles": "O=S(=O)(O)C(F)(F)C(F)(F)C(F)(F)C(F)(F)C(F)(F)C(F)(F)C(F)(F)F", "outcome": "inactive"},
      {"smiles": "O=C(O)C(F)(F)C(F)(F)F", "outcome": "inactive"},
      {"smiles": "O=C(O)C(F)(F)C(F)(F)C(F)(F)C(F)(F)C(F)(F)C(F)(F)C(F)(F)C(F)(F)C(F)(F)C(F)(F)C(F)(F)C(F)(F)F", "outcome": "inactive"},
      {"smiles": "FC(F)(Br)C(F)(F)C(F)(F)C(F)(F)C(F)(F)C(F)(F)Br", "outcome": "inactive"},
      {"smiles": "O=C(O)C(F)(F)C(F)(F)OC(F)(F)F", "outcome": "inactive"},
      {"smiles": "OCC(F)(F)C(F)(F)C(F)(F)C(F)(F)C(F)(F)C(F)(F)F", "outcome": "inactive"},
      {"smiles": "O=C(O)C(F)(OC(F)(F)C(F)(OC(F)(F)C(F)(OC(F)(F)C(F)(F)C(F)(F)F)C(F)(F)F)C(F)(F)F)C(F)(F)F", "note": "(stereo not given)", "outcome": "inactive"},
      {"smiles": "O=C(O)C(F)(F)C(F)(F)C(F)(F)C(F)(F)C(F)(F)C(F)(F)C(F)(F)C(F)(F)Cl", "AC50": "35.5 µM (active) and 40.7 µM (active)"},
      {"smiles": "FC(F)(F)C(F)(F)C(F)(F)C(F)(F)C(F)(F)C(F)(F)CC1CO1", "note": "(stereo not given)", "outcome": "inactive"},
      {"smiles": "OCC(F)(F)C(F)(F)C(F)(F)C(F)(F)C(F)(F)C(F)F", "outcome": "inactive"},
      {"smiles": "O=S(=O)(OCCOC(F)(F)F)C(F)(F)F", "outcome": "inactive"},
      {"smiles": "O=C(Cl)C(F)(F)C(F)(F)C(F)(F)C(F)(F)C(F)(F)C(F)(F)C(F)(F)C(F)(F)F", "outcome": "inactive", "AC50": "18.1 µM (active) and 22.1 µM (active)"},
      {"smiles": "O=C(O)C=C(C(F)(F)F)C(F)(F)F", "outcome": "inactive"},
      {"smiles": "O=S(=O)(OCC(F)F)C(F)(F)F", "outcome": "inactive"},
      {"smiles": "COC(=O)CCC(F)(F)C(F)(F)C(F)(F)C(F)(F)F", "outcome": "inactive"},
      {"smiles": "FC(F)(F)C(F)(F)C(F)(F)C(F)(F)C(F)(F)C(F)(F)C(F)(F)I", "outcome": "inactive"},
      {"smiles": "FC(F)(F)C(F)(F)C(F)(F)C(F)(F)C(F)(F)C(F)(F)C(F)(F)C(F)(F)CCS", "outcome": "inactive"},
      {"smiles": "CCCCCCCCC(F)(F)C(F)(F)C(F)(F)C(F)(F)C(F)(F)C(F)(F)F", "outcome": "inactive"},
      {"smiles": "FC(F)(F)C(F)(F)C(F)(F)C(F)(F)C(F)(F)C(F)(F)C(F)(F)Br", "outcome": "inactive"},
      {"smiles": "CCCCC(CC)COP(=O)(O)OCC(CC)CCCC", "note": "(stereo not given)", "AC50": "0.987 µM (active)", "outcome": "inactive"},
      {"smiles": "O=C(CC(=O)C(F)(F)C(F)(F)F)C(F)(F)F", "outcome": "inactive"},
      {"smiles": "C=CC(F)(F)C(F)(F)C(F)(F)C(F)(F)C(F)(F)C(F)(F)C(F)(F)C(F)(F)F", "outcome": "inactive"},
      {"smiles": "C=CC(=O)OCC(F)(F)C(F)(F)C(F)(F)C(F)(F)C(F)(F)C(F)(F)C(F)(F)F", "outcome": "inactive"},
      {"smiles": "CCO[Si](CCC(F)(F)C(F)(F)C(F)(F)C(F)(F)C(F)(F)C(F)(F)F)(OCC)OCC", "outcome": "inactive"},
      {"smiles": "CCCCCCOC(=O)c1ccccc1O", "AC50": "39.4 µM (active) and 46.4 µM (active)"},
      {"smiles": "O=C(O)C(F)(F)C(F)(F)C(F)(F)F", "outcome": "inactive"},
      {"smiles": "OCCCC(F)(F)C(F)(F)C(F)(F)C(F)(F)C(F)(F)C(F)(F)C(F)(F)F", "AC50": "52.1 µM (active) and 51.7 µM (active)"},
      {"smiles": "N=C(N)C(F)(F)C(F)(F)C(F)(F)C(F)(F)C(F)(F)C(F)(F)C(F)(F)F", "AC50": "45 µM (active) and 14.9 µM (active)"},
      {"smiles": "O=C(O)C(F)(F)C(F)(F)C(F)(F)C(F)(F)C(F)(F)C(F)(F)C(F)(F)C(F)(F)C(F)(F)C(F)F", "AC50": "37.8 µM (active) and 27.9 µM (active)"},
      {"smiles": "C=CC(=O)OCC(F)(F)C(F)(F)C(F)(F)C(F)(F)COC(=O)C=C", "AC50": "8.63 µM (active) and 9.41 µM (active)"},
      {"smiles": "FC(F)(I)C(F)(F)C(F)(F)C(F)(F)I", "outcome": "inactive"},
      {"smiles": "O=C(O)C(F)(F)C(F)(F)C(F)F", "outcome": "inactive"},
      {"smiles": "FC(F)(F)C(F)(F)C(F)(F)CI", "outcome": "inactive"},
      {"smiles": "C=CC(F)(F)C(F)(F)C(F)(F)C(F)(F)C(F)(F)C(F)(F)C(F)(F)C(F)(F)C=C", "outcome": "inactive"}
    ]}
  ]
}
